Laboratory results reported in PubChem BioAssay AID1159580 (chemical genetic matrix, 2015).
In all, about 5,500 compounds went through this assay and about 2,000 (36%) were called active. Not shown: some 18% with an inconclusive outcome. Cut-off read from the data, not from the text of the source: active = normalized growth mostly below about 0.91 (no sharp cut-off); inconclusive = no clear call, values can overlap the other calls; inactive = mostly above about 0.92. The list shows a part of the results.

Assay: chemical genetic growth profiling, strain panel (AID 1159580);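 note: tested at 20 µM; growth read once vehicle control cultures reached saturation at 30 °C; 1 = growth at the plate median or of vehicle wells; lower values mean less growth of the strain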
Settings: S. cerevisiae deletion strains, growth OD
[1] = locus YPL055C, strain LGE1, stronger effect = lower value
[2] = locus YPL241C, strain CIN2, stronger effect = lower value

Measured: normalized growth

CC(C)NC(C)Cc1ccc(I)cc1 (stereo not given)
inactive: locus YAL013W, strain DEP1, stronger effect = lower value 0.999 | locus YAL040C, strain CLN3, stronger effect = lower value 1.01 | locus YCL061C, strain MRC1 (second series), stronger effect = lower value 1.01 | locus YDR150W, strain NUM1, stronger effect = lower value 1.01 | locus YDR363W, strain ESC2, stronger effect = lower value 0.995 | locus YER002W, strain NOP16, stronger effect = lower value 1 | locus YNL175C, strain NOP13, stronger effect = lower value 1.01 | locus YNL197C, strain WHI3, stronger effect = lower value 1.01 | locus YNL224C, strain SQS1, stronger effect = lower value 1 | locus YNL322C, strain KRE1, stronger effect = lower value 1 | locus YOR083W, strain WHI5 (second series), stronger effect = lower value 0.998 | [1] 0.991 | [2] 1.02

COC(=O)CC1C(C)(C)C(=O)C2CC3(O)C4=CC(=O)OC(c5ccoc5)C4(C)CCC3C1(C)C2=O (stereo not given)
inactive: locus YBR021W, strain FUR4, stronger effect = lower value 1 | locus YBR229C, strain ROT2, stronger effect = lower value 1 | locus YCL029C, strain bik1, stronger effect = lower value 0.983 | locus YDL035C, strain GPR1, stronger effect = lower value 1.01 | locus YDL074C, strain BRE1, stronger effect = lower value 1 | locus YDL101C, strain DUN1, stronger effect = lower value 1 | locus YDL185W, strain tfp1, stronger effect = lower value 0.981 | locus YDL192W, strain arf1, stronger effect = lower value 0.99 | locus YDR101C, strain arx1, stronger effect = lower value 0.997 | locus YDR162C, strain NBP2, stronger effect = lower value 1.02 | locus YDR318W, strain mcm21, stronger effect = lower value 0.977 | locus YDR388W, stronger effect = lower value 0.982 | locus YDR502C, strain sam2, stronger effect = lower value 0.992 | locus YER110C, stronger effect = lower value 0.983 | locus YER155C, strain BEM2, stronger effect = lower value 1 | locus YER167W, strain BCK2, stronger effect = lower value 1.01 | locus YGL078C, strain dbp3, stronger effect = lower value 0.982 | locus YGL086W, strain mad1, stronger effect = lower value 0.993 | locus YGL248W, strain PDE1, stronger effect = lower value 1 | locus YGR135W, strain pre9, stronger effect = lower value 0.985 | locus YGR252W, strain gcn5, stronger effect = lower value 0.906 | locus YHR030C, strain SLT2, stronger effect = lower value 1.01 | locus YHR079C, strain IRE1 (second series), stronger effect = lower value 0.977 | locus YHR094C, strain hxt1, stronger effect = lower value 0.985 | locus YHR129C, strain ARP1, stronger effect = lower value 1 | locus YHR200W, strain rpn10, stronger effect = lower value 0.986 | locus YIL066C, strain RNR3, stronger effect = lower value 1.01 | locus YIL073C, strain SPO22, stronger effect = lower value 1.03 | locus YIL125W, strain kgd1, stronger effect = lower value 0.984 | locus YIR030C, strain dcg1, stronger effect = lower value 0.989 | locus YJL095W, strain BCK1, stronger effect = lower value 1.02 | locus YJL134W, strain LCB3, stronger effect = lower value 1 | locus YJL168C, strain set2, stronger effect = lower value 0.982 | locus YJL187C, strain SWE1 (second series), stronger effect = lower value 1 | locus YJR043C, strain POL32, stronger effect = lower value 0.997 | locus YKL009W, strain mrt4, stronger effect = lower value 0.989 | locus YKL068W, stronger effect = lower value 0.993 | locus YKL085W, strain MDH1 (second series), stronger effect = lower value 0.991 | locus YKL085W, strain MDH1, stronger effect = lower value 0.991 | locus YKR001C, strain vps1, stronger effect = lower value 0.97 | locus YLR039C, strain RIC1, stronger effect = lower value 1.05 | locus YLR058C, strain SHM2, stronger effect = lower value 1 | locus YLR102C, strain apc9, stronger effect = lower value 0.988 | locus YLR262C, strain YPT6, stronger effect = lower value 1.13 | locus YLR268W, strain sec22, stronger effect = lower value 0.977 | locus YLR342W, strain FKS1 (second series), stronger effect = lower value 0.992 | locus YLR371W, strain rom2, stronger effect = lower value 0.986 | locus YLR418C, strain cdc73, stronger effect = lower value 0.966 | locus YML016C, strain PPZ1, stronger effect = lower value 1 | locus YML032C, strain rad52, stronger effect = lower value 0.982 | locus YML124C, strain tub3, stronger effect = lower value 0.988 | locus YMR078C, strain ctf18, stronger effect = lower value 0.991 | locus YMR223W, strain ubp8, stronger effect = lower value 0.992 | locus YMR307W, strain GAS1, stronger effect = lower value 0.985 | locus YNL067W, strain RPL9B, stronger effect = lower value 1.01 | locus YNL128W, strain TEP1, stronger effect = lower value 1.01 | locus YNL233W, strain BNI4, stronger effect = lower value 1.01 | locus YNL250W, strain rad50, stronger effect = lower value 0.986 | locus YNL271C, strain bni1, stronger effect = lower value 0.979 | locus YNL298W, strain CLA4, stronger effect = lower value 0.982 | locus YNL307C, strain MCK1, stronger effect = lower value 0.986 | locus YNR052C, strain pop2, stronger effect = lower value 0.978 | locus YOL012C, strain htz1 1.11 | locus YOL147C, strain pex11, stronger effect = lower value 0.983 | locus YOR061W, strain CKA2, stronger effect = lower value 1.01 | locus YOR069W, strain VPS5, stronger effect = lower value 1 | locus YOR136W, strain idh2, stronger effect = lower value 0.978 | locus YOR144C, strain elg1, stronger effect = lower value 0.985 | locus YOR184W, strain ser1, stronger effect = lower value 0.992 | locus YOR316C, strain cot1, stronger effect = lower value 0.991 | [1] 0.994 | [2] 1 | locus YPR119W, strain clb2, stronger effect = lower value 0.999 | locus YPR141C, strain kar3, stronger effect = lower value 0.99 | locus YPR163C, strain tif3, stronger effect = lower value 0.982 | locus YPR167C, strain met16, stronger effect = lower value 0.985 | strain wtn01, stronger effect = lower value 0.99
